Unmarked numbers belong to inactive results. Active and inactive are the calls of the source. Rule as the data show it: active = fold change mostly below about -2 (no sharp cut-off); inactive = mostly above about -1.8.
Experiment: TERT promoter activity modulators, primary screen, cell-based, luciferase reporter, human (AID 1259240)
Details: A2780 TERT promoter luciferase reporter, 16 h; at 20 µM, fold versus average of vehicle-only wells

| SMILES | fold change | outcome |
| --- | --- | --- |
| Cc1ccc2nc(NCc3ccc(F)cc3)c3nncn3c2c1 | 1.08 |  |
| O=C(O)CN1C(=O)/C(=C/c2ccc(SCc3ccco3)o2)SC1=S | -1.49 |  |
| Cc1cc(Cl)ccc1OCc1nc(-c2ccc(-n3cccc3)cc2)no1 | -1.5 |  |
| O=C(CC(=O)Nc1ccc(F)cc1F)Nc1ccc2nc3n(c(=O)c2c1)CCCCC3 | -1.32 |  |
| COc1ccc2oc(=O)c(S(=O)(=O)c3ccc(C(C)C)cc3)cc2c1 | 1.21 |  |
| Cc1ccc(-n2c(C)cc(/C=C3/SC(=S)N(CC(=O)O)C3=O)c2C)cc1 | -5.22 (active) |  |
| CCN(CC)C(=O)Nc1ccc2snnc2c1 | -1.04 |  |
| COc1ccc(-c2nc(CSc3nc4ccncc4[nH]3)c(C)o2)cc1 | -1.53 |  |
| O=C(O)CSc1ncn(-c2ccccc2)n1 | -4.67 (active) |  |
| CC(CCc1ccco1)NC(=O)Cn1ncc2c1-c1ccccc1OC2 (stereo unspecified) | 1.12 |  |
| Cc1ccc(N2CN=c3s/c(=C4\C(=O)Nc5ccccc54)c(=O)n3C2)cc1 | -1.33 |  |
| COCCn1c(SCC(=O)NCC2CCCO2)nnc1-c1c[nH]c2ccccc12 (stereo unspecified) |  | inactive |
| CCOC(=O)N1CCC(Nc2c(NC3CCC(C)CC3)c(=O)c2=O)CC1 (stereo unspecified) | 1.1 |  |
| CCOC(=O)C1CCCN(c2c(NCCN(C)C)c(=O)c2=O)C1 (stereo unspecified) | 1.36 |  |
| CCn1c(SCC(=O)N2CCCc3ccccc32)nnc1-c1c[nH]c2ccccc12 |  | inactive |
| CC(C)(C)NC(=O)Cn1c(=O)oc2ccc(Cl)cc21 | -3.03 (active) |  |

From PubChem BioAssay AID1259240 (Keith Lab, Institute of Cancer Science, University of …, 2017)
